# Measurements from the supplement of paper PMC4466140.
# Molecular target: AgAbp1
# Test: SPOT peptide array binding signal intensity (averaged, normalized) (arbitrary units (background-subtracted, floor 0; scale differs between SH3 domains)); higher = stronger binding of the SH3 domain to the peptide
# How it was run: (§1)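 GST-SH3 fusions from four yeast species, purified on glutathione Sepharose, were incubated at 10 μg/ml overnight at 4°C on membranes of synthetic 15-mer peptides in which cysteines were replaced with serines. Binding signal is the normalized, background-subtracted spot intensity averaged over replicates, in domain-specific arbitrary units.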
row,Binder,SPOT peptide array binding signal intensity
1,RPKRRAPPPVPKKPS,5860

# Molecular target: AgBbc1
# Test: as above
# How it was run: as §1
row,Binder,SPOT peptide array binding signal intensity
1,RPKRRAPPPVPKKPS,1090

# Molecular target: AgBem1-D1
# Test: as above
# How it was run: as §1
row,Binder,SPOT peptide array binding signal intensity
1,RPKRRAPPPVPKKPS,166

# Molecular target: AgBzz1-D1
# Test: as above
# How it was run: as §1
row,Binder,SPOT peptide array binding signal intensity
1,RPKRRAPPPVPKKPS,3720

# Molecular target: AgBzz1-D2
# Test: as above
# How it was run: as §1
row,Binder,SPOT peptide array binding signal intensity
1,RPKRRAPPPVPKKPS,825

# Molecular target: AgCyk3
# Test: as above
# How it was run: as §1
row,Binder,SPOT peptide array binding signal intensity
1,RPKRRAPPPVPKKPS,1

# Molecular target: AgFus1
# Test: as above
# How it was run: as §1
row,Binder,SPOT peptide array binding signal intensity
1,RPKRRAPPPVPKKPS,63.5

# Molecular target: AgHof1
# Test: as above
# How it was run: as §1
row,Binder,SPOT peptide array binding signal intensity
1,RPKRRAPPPVPKKPS,380

# Molecular target: AgHse1
# Test: as above
# How it was run: as §1
row,Binder,SPOT peptide array binding signal intensity
1,RPKRRAPPPVPKKPS,294

# Molecular target: AgLsb1
# Test: as above
# How it was run: as §1
row,Binder,SPOT peptide array binding signal intensity
1,RPKRRAPPPVPKKPS,1120

# Molecular target: AgLsb4
# Test: as above
# How it was run: as §1
row,Binder,SPOT peptide array binding signal intensity
1,RPKRRAPPPVPKKPS,313

# Molecular target: AgMyo5
# Test: as above
# How it was run: as §1
row,Binder,SPOT peptide array binding signal intensity
1,RPKRRAPPPVPKKPS,124

# Molecular target: AgNbp2
# Test: as above
# How it was run: as §1
row,Binder,SPOT peptide array binding signal intensity
1,RPKRRAPPPVPKKPS,4930

# Molecular target: AgRvs167
# Test: as above
# How it was run: as §1
row,Binder,SPOT peptide array binding signal intensity
1,RPKRRAPPPVPKKPS,191

# Molecular target: AgSho1
# Test: as above
# How it was run: as §1
row,Binder,SPOT peptide array binding signal intensity
1,RPKRRAPPPVPKKPS,650

# Molecular target: AgSla1-D1-D2
# Test: as above
# How it was run: as §1
row,Binder,SPOT peptide array binding signal intensity
1,RPKRRAPPPVPKKPS,274

# Molecular target: AgSla1-D3
# Test: as above
# How it was run: as §1
row,Binder,SPOT peptide array binding signal intensity
1,RPKRRAPPPVPKKPS,577

# Molecular target: CaAbp1-D1
# Test: as above
# How it was run: as §1
row,Binder,SPOT peptide array binding signal intensity
1,RPKRRAPPPVPKKPS,2320

# Molecular target: CaAbp1-D2
# Test: as above
# How it was run: as §1
row,Binder,SPOT peptide array binding signal intensity
1,RPKRRAPPPVPKKPS,4720

# Molecular target: CaBbc1
# Test: as above
# How it was run: as §1
row,Binder,SPOT peptide array binding signal intensity
1,RPKRRAPPPVPKKPS,1840

# Molecular target: CaBem1-D1
# Test: as above
# How it was run: as §1
row,Binder,SPOT peptide array binding signal intensity
1,RPKRRAPPPVPKKPS,78.5

# Molecular target: CaBzz1-D1
# Test: as above
# How it was run: as §1
row,Binder,SPOT peptide array binding signal intensity
1,RPKRRAPPPVPKKPS,7010

# Molecular target: CaBzz1-D2
# Test: as above
# How it was run: as §1
row,Binder,SPOT peptide array binding signal intensity
1,RPKRRAPPPVPKKPS,4680

# Molecular target: CaCyk3
# Test: as above
# How it was run: as §1
row,Binder,SPOT peptide array binding signal intensity
1,RPKRRAPPPVPKKPS,55

# Molecular target: CaFus1
# Test: as above
# How it was run: as §1
row,Binder,SPOT peptide array binding signal intensity
1,RPKRRAPPPVPKKPS,350

# Molecular target: CaHof1
# Test: as above
# How it was run: as §1
row,Binder,SPOT peptide array binding signal intensity
1,RPKRRAPPPVPKKPS,0.5

# Molecular target: CaHse1
# Test: as above
# How it was run: as §1
row,Binder,SPOT peptide array binding signal intensity
1,RPKRRAPPPVPKKPS,666

# Molecular target: CaLsb1
# Test: as above
# How it was run: as §1
row,Binder,SPOT peptide array binding signal intensity
1,RPKRRAPPPVPKKPS,≤ 0

# Molecular target: CaLsb4
# Test: as above
# How it was run: as §1
row,Binder,SPOT peptide array binding signal intensity
1,RPKRRAPPPVPKKPS,2700

# Molecular target: CaMyo5
# Test: as above
# How it was run: as §1
row,Binder,SPOT peptide array binding signal intensity
1,RPKRRAPPPVPKKPS,2.5

# Molecular target: CaNbp2
# Test: as above
# How it was run: as §1
row,Binder,SPOT peptide array binding signal intensity
1,RPKRRAPPPVPKKPS,3680

# Molecular target: CaRvs167
# Test: as above
# How it was run: as §1
row,Binder,SPOT peptide array binding signal intensity
1,RPKRRAPPPVPKKPS,127

# Molecular target: CaRvs167-3
# Test: as above
# How it was run: as §1
row,Binder,SPOT peptide array binding signal intensity
1,RPKRRAPPPVPKKPS,170

# Molecular target: CaSho1
# Test: as above
# How it was run: as §1
row,Binder,SPOT peptide array binding signal intensity
1,RPKRRAPPPVPKKPS,236

# Molecular target: CaSla1-D1-D2
# Test: as above
# How it was run: as §1
row,Binder,SPOT peptide array binding signal intensity
1,RPKRRAPPPVPKKPS,3850

# Molecular target: CaSla1-D3
# Test: as above
# How it was run: as §1
row,Binder,SPOT peptide array binding signal intensity
1,RPKRRAPPPVPKKPS,920

# Molecular target: ScAbp1
# Test: as above
# How it was run: as §1
row,Binder,SPOT peptide array binding signal intensity
1,RPKRRAPPPVPKKPS,3840

# Molecular target: ScBbc1
# Test: as above
# How it was run: as §1
row,Binder,SPOT peptide array binding signal intensity
1,RPKRRAPPPVPKKPS,835

# Molecular target: ScBem1-D1
# Test: as above
# How it was run: as §1
row,Binder,SPOT peptide array binding signal intensity
1,RPKRRAPPPVPKKPS,69

# Molecular target: ScBzz1-D1
# Test: as above
# How it was run: as §1
row,Binder,SPOT peptide array binding signal intensity
1,RPKRRAPPPVPKKPS,1610

# Molecular target: ScBzz1-D2
# Test: as above
# How it was run: as §1
row,Binder,SPOT peptide array binding signal intensity
1,RPKRRAPPPVPKKPS,75.5

# Molecular target: ScCyk3
# Test: as above
# How it was run: as §1
row,Binder,SPOT peptide array binding signal intensity
1,RPKRRAPPPVPKKPS,17.5

# Molecular target: ScFus1
# Test: as above
# How it was run: as §1
row,Binder,SPOT peptide array binding signal intensity
1,RPKRRAPPPVPKKPS,42.5

# Molecular target: ScHof1
# Test: as above
# How it was run: as §1
row,Binder,SPOT peptide array binding signal intensity
1,RPKRRAPPPVPKKPS,0.5

# Molecular target: ScHse1
# Test: as above
# How it was run: as §1
row,Binder,SPOT peptide array binding signal intensity
1,RPKRRAPPPVPKKPS,432

# Molecular target: ScLsb1
# Test: as above
# How it was run: as §1
row,Binder,SPOT peptide array binding signal intensity
1,RPKRRAPPPVPKKPS,819

# Molecular target: ScLsb2
# Test: as above
# How it was run: as §1
row,Binder,SPOT peptide array binding signal intensity
1,RPKRRAPPPVPKKPS,796

# Molecular target: ScLsb3
# Test: as above
# How it was run: as §1
row,Binder,SPOT peptide array binding signal intensity
1,RPKRRAPPPVPKKPS,3720

# Molecular target: ScLsb4
# Test: as above
# How it was run: as §1
row,Binder,SPOT peptide array binding signal intensity
1,RPKRRAPPPVPKKPS,95

# Molecular target: ScMyo3
# Test: as above
# How it was run: as §1
row,Binder,SPOT peptide array binding signal intensity
1,RPKRRAPPPVPKKPS,705

# Molecular target: ScMyo5
# Test: as above
# How it was run: as §1
row,Binder,SPOT peptide array binding signal intensity
1,RPKRRAPPPVPKKPS,471

# Molecular target: ScNbp2
# Test: as above
# How it was run: as §1
row,Binder,SPOT peptide array binding signal intensity
1,RPKRRAPPPVPKKPS,5640

# Molecular target: ScPex13
# Test: as above
# How it was run: as §1
row,Binder,SPOT peptide array binding signal intensity
1,RPKRRAPPPVPKKPS,482

# Molecular target: ScRvs167
# Test: as above
# How it was run: as §1
row,Binder,SPOT peptide array binding signal intensity
1,RPKRRAPPPVPKKPS,1640

# Molecular target: ScSho1
# Test: as above
# How it was run: as §1
row,Binder,SPOT peptide array binding signal intensity
1,RPKRRAPPPVPKKPS,2030

# Molecular target: ScSla1-D1-D2
# Test: as above
# How it was run: as §1
row,Binder,SPOT peptide array binding signal intensity
1,RPKRRAPPPVPKKPS,3510

# Molecular target: ScSla1-D3
# Test: as above
# How it was run: as §1
row,Binder,SPOT peptide array binding signal intensity
1,RPKRRAPPPVPKKPS,896

# Molecular target: SpAbp1-D1
# Test: as above
# How it was run: as §1
row,Binder,SPOT peptide array binding signal intensity
1,RPKRRAPPPVPKKPS,3020

# Molecular target: SpBbc1
# Test: as above
# How it was run: as §1
row,Binder,SPOT peptide array binding signal intensity
1,RPKRRAPPPVPKKPS,115

# Molecular target: SpBzz1-D1
# Test: as above
# How it was run: as §1
row,Binder,SPOT peptide array binding signal intensity
1,RPKRRAPPPVPKKPS,1740

# Molecular target: SpBzz1-D2
# Test: as above
# How it was run: as §1
row,Binder,SPOT peptide array binding signal intensity
1,RPKRRAPPPVPKKPS,713

# Molecular target: SpCyk3
# Test: as above
# How it was run: as §1
row,Binder,SPOT peptide array binding signal intensity
1,RPKRRAPPPVPKKPS,4

# Molecular target: SpHof1
# Test: as above
# How it was run: as §1
row,Binder,SPOT peptide array binding signal intensity
1,RPKRRAPPPVPKKPS,374

# Molecular target: SpHof1-2
# Test: as above
# How it was run: as §1
row,Binder,SPOT peptide array binding signal intensity
1,RPKRRAPPPVPKKPS,43.2

# Molecular target: SpHof1-3
# Test: as above
# How it was run: as §1
row,Binder,SPOT peptide array binding signal intensity
1,RPKRRAPPPVPKKPS,972

# Molecular target: SpHse1
# Test: as above
# How it was run: as §1
row,Binder,SPOT peptide array binding signal intensity
1,RPKRRAPPPVPKKPS,221

# Molecular target: SpLsb1
# Test: as above
# How it was run: as §1
row,Binder,SPOT peptide array binding signal intensity
1,RPKRRAPPPVPKKPS,1830

# Molecular target: SpLsb4
# Test: as above
# How it was run: as §1
row,Binder,SPOT peptide array binding signal intensity
1,RPKRRAPPPVPKKPS,925

# Molecular target: SpMyo1
# Test: as above
# How it was run: as §1
row,Binder,SPOT peptide array binding signal intensity
1,RPKRRAPPPVPKKPS,687

# Molecular target: SpNbp2
# Test: as above
# How it was run: as §1
row,Binder,SPOT peptide array binding signal intensity
1,RPKRRAPPPVPKKPS,173

# Molecular target: SpPex13
# Test: as above
# How it was run: as §1
row,Binder,SPOT peptide array binding signal intensity
1,RPKRRAPPPVPKKPS,220

# Molecular target: SpRvs167
# Test: as above
# How it was run: as §1
row,Binder,SPOT peptide array binding signal intensity
1,RPKRRAPPPVPKKPS,1300

# Molecular target: SpSla1-D1-D2
# Test: as above
# How it was run: as §1
row,Binder,SPOT peptide array binding signal intensity
1,RPKRRAPPPVPKKPS,1490

# Molecular target: SpSla1-D3
# Test: as above
# How it was run: as §1
row,Binder,SPOT peptide array binding signal intensity
1,RPKRRAPPPVPKKPS,2
